Assay results: the supplement of paper PMC6555819

Legend:
Assay in all cases: PBM binding z-score (relative to random genomic background probes); higher = stronger binding; sequences stand for … in GC…GCGATTGACAGCGTAGAATGAAGG
[1] = system: PPARg:RXRa DBDmut IVT, anti-RXR (DBD mutation: RXRa K156A/R161A, NR concentration 270 nM, RXRa partner concentration 90 nM)
Procedure, shortened: (§1)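 Binding z-scores were set against random background probes. The data came from custom Agilent 4×180K protein-binding microarrays carrying double-stranded probes with 34-nt variable regions, incubated 1 h with ligand-free nuclear receptor dimers. Partner-specific antibodies detected binding, and scanned fluorescence was regression-normalized.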

[2] = system: PPARg:RXRa IVT, anti-PPARg (NR concentration 270 nM, RXRa partner concentration 90 nM)
Procedure, shortened: as §1

[3] = system: PPARg DBDmut:RXRa IVT, anti-PPARg (DBD mutation: PPARg1 K132A/R137A, NR concentration 270 nM, RXRa partner concentration 90 nM)
Procedure, shortened: as §1

[4] = system: PPARg DBDmut IVT, anti-PPARg (DBD mutation: PPARg1 K132A/R137A, NR concentration 270 nM)
Procedure, shortened: as §1

[5] = system: PPARg homodimer (NR concentration 180 nM)
Procedure, shortened: as §1

[6] = system: PXR:RXRa (NR concentration 270 nM, RXRa partner concentration 90 nM)
Procedure, shortened: as §1

[7] = system: PXR homodimer (NR concentration 270 nM)
Procedure, shortened: as §1

[8] = system: RARa:RXR (NR concentration 270 nM, RXRa partner concentration 90 nM)
Procedure, shortened: as §1

[9] = system: RARa homodimer (NR concentration 270 nM)
Procedure, shortened: as §1

[10] = system: RARb homodimer (NR concentration 270 nM)
Procedure, shortened: as §1

[11] = system: RARg:RXRa (NR concentration 270 nM, RXRa partner concentration 90 nM)
Procedure, shortened: as §1

[12] = system: RARg homodimer (NR concentration 270 nM)
Procedure, shortened: as §1

[13] = system: RXRa DBDmut IVT, anti-RXR (DBD mutation: RXRa K156A/R161A, NR concentration 90 nM)
Procedure, shortened: as §1

[14] = system: RXRa homodimer (NR concentration 180 nM)
Procedure, shortened: as §1

[15] = system: THRa:RXRa (NR concentration 90 nM, RXRa partner concentration 90 nM)
Procedure, shortened: as §1

[16] = system: THRa homodimer (NR concentration 90 nM)
Procedure, shortened: as §1

[17] = system: VDR homodimer (NR concentration 270 nM)
Procedure, shortened: as §1

[18] = system: RARb:RXRa (NR concentration 270 nM, RXRa partner concentration 90 nM)
Procedure, shortened: as §1

[19] = system: VDR:RXRa (NR concentration 270 nM, RXRa partner concentration 90 nM)
Procedure, shortened: as §1

Sequence | PBM binding z-score [1] | PBM binding z-score [2] | PBM binding z-score [3] | PBM binding z-score [4] | PBM binding z-score [5] | PBM binding z-score [6] | PBM binding z-score [7] | PBM binding z-score [8] | PBM binding z-score [9] | PBM binding z-score [10] | PBM binding z-score [11] | PBM binding z-score [12] | PBM binding z-score [13] | PBM binding z-score [14] | PBM binding z-score [15] | PBM binding z-score [16] | PBM binding z-score [17] | PBM binding z-score [18] | PBM binding z-score [19]
CGTCTAAGGTCAAGGTCAGTGAAAGAGACTCGAA | 4.02 | 4.78 | 0.613 | 0.471 | 4.29 | 5.41 | 1.4 | 5.75 | 2.57 | 5.28 | 7.24 | 8.01 | 4.05 | 7.32 | 4.53 | 4.38 | 3.2 | – | –
CGTCTAAGGTCAGCAGGTCAGTGAAAGCGACGTG | 3.72 | 3.7 | 0.756 | 0.144 | 5.12 | 4.16 | 0.612 | 5.94 | 2.05 | 5.24 | 6.82 | 7.53 | 3.01 | 6.01 | 4.47 | 3.96 | 1.86 | – | –
CCTTACCGGTCAAGGTTATAGCACGGGTGGTACG | -0.499 | 0.825 | -0.737 | -0.375 | 1.58 | 1.16 | 0.299 | 1.3 | 0.889 | 2.84 | 2.53 | 3.33 | -0.447 | 1.46 | 1.74 | 0.941 | 0.853 | – | –
TCTCGGAGGACACGAAAGGTCAGAACTCGACATC | 1.63 | 1.22 | -0.541 | -0.269 | 3.91 | 4.08 | 0.978 | – | 2 | 4.38 | 4.56 | 5.19 | 0.955 | 3.93 | 3.46 | 1.48 | 1.29 | 3.83 | 3.19
CGTCCAAGGTCACAGGAGGTCAGTGAAGACAGAT | 4.02 | 5.26 | 0.184 | -0.411 | 4.98 | 6.88 | 3.92 | 6.48 | 2.32 | 5.53 | – | 8.33 | 3.73 | – | 5.28 | 3.66 | 4.32 | – | –
ACTTACGGGTCAACGACGTTATAGCACGCGTATA | 3.06 | 3.74 | 1.35 | 0.774 | 1.67 | 3.19 | -0.178 | – | 0.684 | 2.87 | 5.07 | 4.51 | 1.59 | 5.19 | 2.68 | 0.369 | 0.841 | 4.07 | 4
CGTCCAAGGTCAAAGGTCAGGGAAGAGATGACGG | 3.65 | 6.24 | 1.42 | 0.451 | 3.19 | 7 | 1.61 | 8.27 | 2.57 | 5.58 | 9.1 | 8.2 | 3.54 | 10.4 | – | 2.92 | 3.13 | – | –
CGTCCAAGGTCAAGCTCAGTGAAAGAGACTCGAA | 3.71 | 3.76 | 0.736 | 0.448 | 3.54 | 3.92 | 0.3 | – | 0.572 | 3.96 | 6.43 | 6.63 | 3.51 | 6.22 | 3.76 | 2.32 | 2.03 | 5.27 | –
CGTCCAAGGTCAATGTTAGGTCAGTGAAAGCATT | 2.85 | 3.43 | -0.0958 | -0.256 | 3.57 | 4.77 | 1.6 | 5.78 | 1.18 | 5.33 | 7.45 | 6.89 | 3.6 | 5.27 | – | 3.81 | 2.78 | – | 4.92
ATCGAAAGGTCGTGAGGTGTGTATACAGAAAGGC | 0.0315 | 2.26 | 1.54 | 0.468 | 2.59 | 3.12 | -0.215 | – | 0.71 | 2.68 | 4.5 | 4.17 | 1.67 | 4.81 | 2.44 | -0.109 | 1.16 | 3.97 | 4.55
CCAGAAAGGTGAAAGGTAACTCAGTCTGGTACGC | 4.19 | 4.68 | 0.791 | 0.428 | 1.51 | 2.26 | 0.172 | – | 0.674 | 1.92 | 3.17 | 2.13 | 0.365 | 4.27 | 1.94 | 0.107 | 0.0179 | 3.3 | 1.81
AGTCAAAGTTCATCTTGGTAACGTAAGATATGCT | 0.418 | 2.63 | 0.383 | 1.1 | 2.64 | 4.92 | 6.26 | – | 1.55 | 4.03 | 5.43 | 5.84 | 4.52 | 4.52 | 2.03 | -0.478 | 4.88 | 4.95 | –
CCTAGTTGGCCAAGGTCACACACGCTATAGGTAC | 1.76 | 2.66 | 0.582 | 0.0264 | 2.66 | 3.85 | 1.93 | – | 1.5 | 4.08 | 4.16 | 4.16 | 2.02 | 4.27 | 3.96 | 3.61 | 3.38 | 3.8 | –
CCTAGCAGGCCAGGGTCACCCAAGCATTTCGCTT | -0.0206 | 1.79 | -0.767 | -1.42 | 1.59 | 3.36 | -0.361 | – | -0.318 | 3.34 | 3.95 | 2.98 | -0.0851 | 4.34 | 3.44 | 1.71 | 1.35 | 3.12 | –
